The source made the active and inactive calls. The calls were made as follows: active = hit-call score of the fitted dose curve at least 0.9, where 1 is the maximum; inactive = score below 0.9.
Test: ATG_M_32_CIS: Attagene CIS-FACTORIAL HepG2 Assay for M32 Transcription Factor (Internal Marker) (AID 2282949);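 also: background control marker of the multiplexed CIS panel rather than a real target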
Conditions: HepG2 Attagene cis-factorial M32 reporter, mRNA; actives raise or lower the signal
Description: ATG_CIS is a cell-based, multiplexed-readout assay that uses HepG2, a human liver cell line, with measurements taken at 24 hours after chemical dosing in a 24-well plate.ATG_M_32_CIS is one of 52 assay component(s) measured or calculated from the ATG_CIS assay. It is designed to make measurements of mRNA induction, a form of inducible reporter, as detected with fluorescence intensity signals by Reverse transcription polymerase chain reaction (RT-PCR) and Capillary electrophoresis technology.Data from the assay component ATG_M_32_CIS was analyzed into 1 assay endpoint. This assay endpoint, ATG_M_32_CIS, was analyzed with bidirectional fitting relative to DMSO as the negative control and baseline of activity. Using a type of inducible reporter, measures of mRNA for gain or loss-of-signal activity can be used to understand the background control at the transcription factor-level as they relate to the gene . Furthermore, this assay endpoint can be referred to as a secondary readout, because this assay has produced multiple assay endpoints where this one serves a background control function. To generalize the intended target to other relatable targets, this assay endpoint is annotated to the background measurement intended target family, where the subfamily is internal marker.
Human liver HepG2 cells are transiently transfected with multiple reporter transcription units (MRTUs) in 6-well plates using FuGene 6 reagent (Roche; 3 ml FuGene/1 mg DNA). The MRTU constructs are regulated by a cis-regulating element (promoter). […] A major difference between the CIS and TRANS system is that in CIS activities of endogenous TFs are measured, whereas the TRANS assay evaluates changes in activities of exogenous, chimeric NR-Gal4 proteins. […] At the end of 24 hour incubation, total RNA was isolated using TriZol reagent (Invitrogen). The isolated RNA is then reverse-transcribed using oligo(dT) primer and Mo-MLV reverse transcriptase (Invitrogen) with DNAse I (Ambion) treatment for 30 min. The one-tenth of the produced cDNA was amplified by PCR using Taq DNA polymerase (Invitrogen) and two reporter sequence-specific primers. The PCR products were fluorescently labeled by primer extension with 6-arboxyfluorescein (6-FAM) 5'-labeled reporter sequence-specific primer (2 min at 95 C, 20 s at 68 C and 10 min at 72 C) and these products were digested with 5U of HpaI (New England Biolabs) for 2h at 37 C. The fragments were purified using Qiaquick PCR columns (Qiagen), analyzed on an ABI 3130xL genetic analyzer (Applied Biosystems) with peak positions identified by using a set of X-rhodamine (ROX)-labeled MapMarker1000 molecular weight standards (BioVentures). The raw capillary electrophoresis data was processed using Attagraph software (Attagene).

| SMILES | outcome | AC50 |
| --- | --- | --- |
| O=S(=O)(O)c1ccc(N=Nc2c(O)ccc3ccccc23)cc1 | inactive |  |
| CCOC(=O)c1ccccc1C | inactive |  |
| CC1(C)[C@@H]2CC[C@@]1(C)C(=O)C2 | inactive |  |
| c1ccc(-c2nc3ccccc3[nH]2)cc1 | inactive |  |
| COC(=O)CC(C)CCC=C(C)C (stereo not given) | inactive |  |
| CCCCCCCCCC[N+](C)(CCCCCCCCCC)CCC[Si](OC)(OC)OC |  | 20.2 µM (active) |
| C[Si]1(C)O[Si](C)(C)O[Si](C)(C)O[Si](C)(C)O[Si](C)(C)O1 | inactive |  |
| CC=CC(=O)OCC(C)C | inactive |  |
| CC(=O)OCc1ccccc1 | inactive |  |
| CC(=O)OC(C)c1ccccc1 (stereo not given) | inactive |  |
| CCCCCCCCCCCC(C)=O | inactive |  |
| Oc1ccc(/C=C/c2cc(O)cc(O)c2)cc1 | inactive |  |
| CCOB(OCC)OCC | inactive |  |
| O=C1CCCCCCCCCCC1 | inactive |  |
| Oc1ccc(-c2ccccc2)c(Cl)c1 | inactive |  |
| CC1OC(=O)C(C)OC1=O (stereo not given) | inactive |  |
| CC1=CP(=O)(c2ccccc2)CC1 (stereo not given) | inactive |  |
| CC(C)CC(=O)OCc1ccccc1 | inactive |  |
| COC(Cc1ccccc1)OC | inactive |  |
| N#Cc1ccc(C2CCCc3cncn32)cc1 (stereo not given) | inactive |  |

| SMILES | outcome | AC50 |
| --- | --- | --- |
| CC(Cl)COP(=O)(OCC(C)Cl)OCC(C)Cl (stereo not given) | inactive |  |
| c1ccc(Nc2cccc3ccccc23)cc1 | inactive |  |
| CCOC(=O)[C@H](O)[C@@H](O)C(=O)OCC | inactive |  |
| NC(=O)Nc1ccccc1 | inactive |  |
| Cc1ccc(S(=O)(=O)N=C=O)cc1 | inactive |  |
| CC(C)(CO)COC(=O)C(C)(C)CO | inactive |  |
| CCC(C)(O)CCCC(C)C (stereo not given) | inactive |  |
| CCCCCCCC(=O)OCC | inactive |  |
| C=C1C[C@H]2[C@@H]3C=C(C)C4=CC(=O)CC[C@]4(C)[C@H]3CC[C@]2(C)[C@@]1(OC(C)=O)C(C)=O | inactive |  |
| CC(=O)OC1CCCCC1 | inactive |  |
| CCCCCCC=O | inactive |  |
| Cc1ccc2c(c1)CCCN2 | inactive |  |
| Cn1ccnc1 | inactive |  |
| CCCCCCCCCCCCCCCCCCOS(=O)(=O)O |  | 53 µM (active) |
| CCCCCCCCCCCCCC(=O)OC(C)C | inactive |  |
| CC1(C)CC(O)CC(C)(C)N1[O] | inactive |  |
| CCC1COC(=O)O1 (stereo not given) | inactive |  |
| Cc1cc(=O)[nH]c(=O)[nH]1 | inactive |  |
| Cc1c(O)cccc1O | inactive |  |
| CC(C)=CCl | inactive |  |

— PubChem BioAssay (EPA / NIEHS)
